Many of the other results were omitted from the sample, so hits are more common in it than they were.
NS1 function inh = influenza NS1 inhibition | Potency, µM (top dose mostly 46.1 µM), for the others: at the top dose activity, positive = more growth | actives 0.4% (n = 270,000) | AID 2326; calls by dose curve; note: actives are rising curves; nearly all actives have a fitted effect of over 50% in size
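Growth recovery, yeast-based: influenza A NS1 expressed in S. cerevisiae causes slow growth, and suppressors are detected by OD600. The parent strain without NS1 is used as positive control.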
Cruzain inh noDet = inhibitors of Trypanosoma cruzi cruzain without detergent; purified cruzain, Z-FR-AMC fluorescence, no detergent; Potency, µM, without a hit: max response, negative = inhibition, most hits filed as inhibitors; actives 2.3% (n = 200,000); AID 1476;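 note: plate controls were enzyme without inhibitor for no effect and buffer without enzyme for full effect; nearly all actives have a fitted effect of over 40% in size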
Target sequence (P25779 123-467 limits assumed): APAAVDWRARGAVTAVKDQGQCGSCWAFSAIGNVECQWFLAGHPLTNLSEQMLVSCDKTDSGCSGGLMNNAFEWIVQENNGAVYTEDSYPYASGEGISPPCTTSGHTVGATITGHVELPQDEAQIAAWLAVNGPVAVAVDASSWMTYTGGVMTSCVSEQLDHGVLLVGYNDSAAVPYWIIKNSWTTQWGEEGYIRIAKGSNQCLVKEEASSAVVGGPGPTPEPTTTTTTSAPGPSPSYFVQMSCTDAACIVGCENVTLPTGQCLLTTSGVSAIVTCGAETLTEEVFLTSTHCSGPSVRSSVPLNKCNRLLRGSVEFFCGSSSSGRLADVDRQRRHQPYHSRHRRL
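Purified cruzain at 1.5 nM, pre-incubated 15 min with compound at room temperature in 100 mM sodium acetate pH 5.5, 5 mM DTT, 0.00005% Triton X-100. Reaction started with 2 uM Z-FR-AMC; AMC fluorescence increase over 60 s gives rate.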
Cruzain Triton = inhibitors of Trypanosoma cruzi cruzain with detergent; P25779; purified cruzain, Z-FR-AMC fluorescence, 0.01% Triton; Potency, µM, for inactives: max response, negative = inhibition, usual class: inhibitors; actives 0.43% (n = 200,000); AID 1478;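 note: plate controls were neutral wells for no effect and buffer without enzyme for full effect; nearly all actives have a fitted effect of over 40% in size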
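Enzyme 1.5 nM, Z-FR-AMC 2 uM, NaOAc 100 mM pH 5.5, DTT 5 mM, Triton X-100 0.01%; 15 min RT compound preincubation; kinetic ex360/em450, 60 s delta.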
Active calls of the source: *; [ ] = dose if it differs, or a comment. Unless noted, calls come from the whole dose curve; as a rule, active = well fitted curve in the direction sought with a large enough effect; inconclusive = small, poorly fitted or top-dose-only effect, or another doubt; inactive = no such curve, though single readings can be large; an effect the other way counts as inactive or inconclusive. Potency is the fitted concentration of half-maximal effect.

`O=C(c1ccc2c(c1)N(Cc1cccc(Cl)c1)C(=O)c1ccccc1S2(=O)=O)N1CCc2ccccc21` gave Cruzain inh noDet 20µM* and Cruzain Triton -3%.
`Cc1ccc(Nc2nnc(SCC(=O)Nc3ncc(S(=O)(=O)c4ccc([N+](=O)[O-])cc4)s3)s2)cc1` gave NS1 function inh 20%, Cruzain inh noDet 7.9µM* and Cruzain Triton -1%.
For Cc1cccc(N2C(=O)CS(=O)(=O)C23C(=O)N(Cc2c(F)cccc2Cl)c2ccccc23)c1 (configuration not stated) the results were Cruzain inh noDet 3.2µM* and Cruzain Triton -4%.
For CCN1CCN(C(=O)c2cn(CCOC)c(=O)c3c2c2ccccc2n3C)CC1 the results were NS1 function inh 5%, Cruzain inh noDet 2% and Cruzain Triton 4%.
Cc1cccc(CN(CC(=O)N/N=C/c2ccco2)S(=O)(=O)c2ccc(Cl)cc2)c1 was read as NS1 function inh 20%, Cruzain inh noDet 17% and Cruzain Triton -3%.
COc1ccc(/C=N/NC(=O)c2ccco2)cc1Cn1nc(C)cc1C was read as NS1 function inh 3%, Cruzain inh noDet -5% and Cruzain Triton -4%.
Screening COc1cccc(C(=O)NCC(=O)OCc2cc(=O)n3c(C)csc3n2)c1 returned Cruzain inh noDet -1% and Cruzain Triton -6%.
For CCOc1ccc(S(=O)(=O)N2CCN(c3ccc(Cl)c(Cl)c3)CC2)c2ccccc12 the results were Cruzain inh noDet 10% and Cruzain Triton 2%.
For COc1ccc(-n2cc(-c3ccccc3)c3c(NC4CCCC4)ncnc32)cc1 the results were Cruzain inh noDet 4% and Cruzain Triton -1%.
COc1ccc(-c2[nH]c3ccccc3c2SCCNC(=O)c2cc(OC)c(OC)c(OC)c2)cc1 was read as Cruzain inh noDet inconclusive and Cruzain Triton -4%.
O=C(Nc1ccccc1N1CCCC1)c1ccc(Br)o1 was read as NS1 function inh -6%[9.22 µM], Cruzain inh noDet -6% and Cruzain Triton -4%.
For CN(C)c1ncc2nc(-c3ccc(Cl)cc3)c(=O)n(Cc3cccs3)c2n1 the results were Cruzain inh noDet -6% and Cruzain Triton 8%.
For COc1ccc(-c2cc(C(=O)Nc3cccc(C(C)=O)c3)no2)cc1 the results were NS1 function inh -3%, Cruzain inh noDet 20µM* and Cruzain Triton 0%.
Screening CCOc1ccc(NC(=O)CN(C)S(=O)(=O)c2ccc3c(c2)c(=O)n(C)c(=O)n3C)cc1 returned Cruzain inh noDet -7% and Cruzain Triton 1%.
For Cc1cccc(N2CCN(S(=O)(=O)c3ccc(F)c(C(=O)Nc4cccc(Cl)c4C)c3)CC2C)c1 (configuration not stated) the results were Cruzain inh noDet 13µM* and Cruzain Triton 1%.
Screening CCCC(C(=O)NCc1ccccc1)N(C(=O)Cn1nnc(-c2cccs2)n1)c1ccc2c(c1)OCCO2 (configuration not stated) returned NS1 function inh 19%, Cruzain inh noDet 20µM* and Cruzain Triton 1%.
COc1ccc(-n2c(=O)c(CCc3ccccc3)nc3cnc(N4CCNCC4)nc32)cc1 was read as Cruzain inh noDet -11% and Cruzain Triton -7%.
`Cc1ccc2nc(NC(=O)c3ccc(Cl)s3)sc2c1` gave NS1 function inh -5%, Cruzain inh noDet 13µM* and Cruzain Triton 1%.
Screening Cc1cc(OCc2ccc(C(=O)n3cccn3)o2)ccc1Cl returned NS1 function inh -27%, Cruzain inh noDet inconclusive and Cruzain Triton 7.9µM*.
For COc1ccc(Cl)cc1NC(=O)CN(c1cc(C)cc(C)c1)S(=O)(=O)c1c(C)n[nH]c1C the results were Cruzain inh noDet inconclusive and Cruzain Triton -11%.
`COc1ccc(NC(=O)c2ccc3ccccc3c2)cc1` gave NS1 function inh 5%.
`CC(=O)c1ccc(NC(=O)c2ccc3c(c2)N(Cc2cccc(Cl)c2)C(=O)c2ccccc2S3=O)cc1` (configuration not stated) gave Cruzain inh noDet -14% and Cruzain Triton 0%.
For O=C1OC(=O)c2ccccc21 the results were Cruzain inh noDet -7% and Cruzain Triton 3%.
CCOC(=O)CSc1nc2cc(OCC)ccc2cc1C#N was read as NS1 function inh -3%, Cruzain inh noDet -16% and Cruzain Triton -9%.
Screening Cc1cc(-c2csc(N)n2)c(C)n1CCC(C)C returned NS1 function inh 5%, Cruzain inh noDet 25µM* and Cruzain Triton 3%.
CC(=O)[C@@H]1[C@H]2[C@H](C(=O)[C@H]3OC[C@@H]2O3)[C@H]2C=Cc3ccccc3N21 was read as Cruzain inh noDet inconclusive and Cruzain Triton -4%.
